Screening results as filed in PubChem.
Hits are enriched below; roughly 3.3% of the tested compounds scored in any of these assays.
PLK1 inh – inhibitors of human PLK1 kinase; recombinant PLK1 kinase, TR-FRET peptide phosphorylation; P53350; AID 619; inhibition, % at 10 µM; 97,000 compounds, 0.53% hits;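 active = inhibition of 50% or more in the single-concentration screen; inactive = inhibition below 50%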;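 note: 0% = DMSO max control and 100% = H-89 dihydrochloride min control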
ERa SRC1 inh – blocks coactivator binding to human estrogen receptor alpha | P03372 | inhibition, % at 25.6 µM | TR-FRET ER-alpha LBD / SRC-1 peptide, estradiol-bound | 86,000 compounds, 1.7% hits | AID 629; in the data active = inhibition above about 50%;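 note: 0% = receptor plus peptide control and 100% = peptide only without receptor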
Plk1 PBD FP – blocks phosphopeptide binding to human Plk1 polo box domain; Plk1 PBD phosphopeptide binding, fluorescence polarization; P53350; inhibition, %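 (tested at about 20 µM)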; 97,000 compounds, 0.13% hits; in the data active = inhibition above about 34%, passing the limit was not always enough
Smad3 FoxH1 inh – Smad3 (human) transcription factor binding inhibition; P84022; TR-FRET Smad3/Dy647-FoxH1 peptide binding, europium anti-His; inhibition, % at 25 µM; 88,000 compounds, 0.29% hits; AID 630;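 active = compounds that reduce the energy-transfer binding signal between the protein and its labelled peptide by more than half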;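 note: 0% = Smad3 plus labelled peptide maximal FRET and 100% = peptide-only background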
ERa coact pot – ER-alpha (human) coactivator binding potentiation; P03372; TR-FRET ERalpha-LBD/SRC-Cy5 coactivator binding, 2 h; 100 = basal binding, no effect; coactivator binding (% of control), % at 25.6 µM; 86,000 compounds, 1.3% hits; in the data active = activity above about 200%;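 note: binding measured in presence of low estradiol as agonist stimulus; 0% = peptide alone without receptor and 100% = receptor with peptide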
ERb SRC1 inh – blocks coactivator binding to human estrogen receptor beta; 86,000 compounds, 1.3% hits; Q92731; TR-FRET ER-beta LBD / SRC1-Cy5 peptide binding; receptor agonist-loaded with 1 µM estradiol; inhibition, % at 25.6 µM;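 active = compounds whose percent inhibition of the receptor-coactivator binding signal exceeds about 50% in the single-dose screen, limit read from the data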;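 note: 0% = receptor plus peptide wells without compound and 100% = peptide-only wells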
Target sequence (Q92731 whole entry, looked up, the tested form may be a part): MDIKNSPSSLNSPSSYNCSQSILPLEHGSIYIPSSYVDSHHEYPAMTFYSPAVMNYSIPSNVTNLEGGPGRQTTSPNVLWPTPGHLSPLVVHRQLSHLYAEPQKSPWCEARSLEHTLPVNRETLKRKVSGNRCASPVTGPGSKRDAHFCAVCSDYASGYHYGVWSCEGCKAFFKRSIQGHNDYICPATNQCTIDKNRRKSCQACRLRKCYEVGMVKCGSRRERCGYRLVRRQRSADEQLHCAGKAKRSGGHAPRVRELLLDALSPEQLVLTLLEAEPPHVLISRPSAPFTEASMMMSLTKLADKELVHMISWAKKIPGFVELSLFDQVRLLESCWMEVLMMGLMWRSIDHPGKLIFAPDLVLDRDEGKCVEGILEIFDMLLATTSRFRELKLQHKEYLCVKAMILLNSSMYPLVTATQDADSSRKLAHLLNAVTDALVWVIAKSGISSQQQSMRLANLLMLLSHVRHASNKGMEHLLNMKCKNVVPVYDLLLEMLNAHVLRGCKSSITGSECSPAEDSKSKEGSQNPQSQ
PLK1 inh conf – confirmation of human PLK1 kinase inhibitors. recombinant PLK1 kinase, TR-FRET peptide phosphorylation. inhibition, % at 10 µM. shares compounds with PLK1 inh. 210 compounds, 20% hits;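 active = inhibition at or above 50% in each of two repeat confirmation tests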;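 note: 0% = DMSO max control and 100% = H-89 kinase-blocked min control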
TR-FRET interf – counter-screen for Plk1 inhibitors: compound assay interference; Plk1 TR-FRET assay interference, compound added post-reaction; AID 756; shares compounds with PLK1 inh; 210 tested, under 10 active; inhibition (interference), % at 10 µM;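 active = both duplicate runs show 50% or greater inhibition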;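 note: 0% = DMSO max control and 100% = H-89 min control inhibited reaction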
* hit, by the source's call; / = not tested or not shown; [ ] = remark or other dose.

SMILES	PLK1 inh	ERa SRC1 inh	Plk1 PBD FP	Smad3 FoxH1 inh	ERa coact pot	ERb SRC1 inh	PLK1 inh conf	TR-FRET interf
O=C(CCc1ccccc1)N1CCN(CCO)CC1	74.3*	1.9	20.7	3.3	122.3	-1.8	-10.4	-48.0
Cc1ccc(C(=O)c2c[nH]c(C(=O)NCc3cccnc3)c2)cc1	-15.7	/	11.0	/	/	/	/	/
Cc1cc(C=O)c2c(c1)C=CC1(Oc3ccccc3C(=O)N1C)O2 (stereo not given)	-7.5	-5.3	-5.6	3.9	91.3	8.5	/	/
COc1cc(/C=C(\C#N)c2[nH]nc(N)c2C#N)cc(OC)c1O	77.9*	24.4	-17.9	8.0	74.1	28.8	65.6*	-47.9
Cc1nn2c(=O)cc(CSc3nc4ccccc4[nH]3)nc2s1	74.0*	11.2	-20.3	5.6	101.1	-7.4	-13.1	-59.7
C=CCNC(=O)c1ccc(Cn2c(=S)[nH]c3cc4c(cc3c2=O)OCO4)cc1	-9.5	33.3	8.4	-13.0	99.7	4.8	/	/
CC(=O)Nc1ccc(Nc2nc(C)nc3c2oc2ccccc23)cc1	7.3	-2.4	-14.2	-2.9	96.3	6.3	/	/
CCOc1ccc(-c2nc(CSCC(=O)N3CCN(C(=O)c4ccco4)CC3)c(C)o2)cc1	73.9*	-3.5	-3.0	-0.4	120.0	-6.8	-13.9	-52.1
COc1ccc(C2SCC(=O)N2CCCN(C)C)cc1 (stereo not given)	7.6	7.8	1.3	-8.8	86.9	2.4	/	/
Nc1ncnc(Nc2ccccc2C(F)(F)F)n1	71.8*	-1.2	-6.2	-1.0	666.0*[fluorescence artefact?]	-7.4	69.8*	-43.5
Cc1cc(C(=O)CSc2nc3ccccc3[nH]2)c(C)n1C	-4.9	5.5	7.8	1.2	74.1	12.8	/	/
Cc1[nH]c(C)c(CN(C)C)c1CN(C)C	/	/	/	-5.4	/	/	/	/
Cc1nc2c([nH]1)C1(CCN(Cc3ccccc3)CC1)C(C#N)=C(N)O2	70.1*	/	0.7	/	/	/	71.9*	-55.5
c1nc(N2CCCCC2)c2[nH]cnc2n1	/	-9.5	/	-5.9	117.2	33.6	/	/
CCOC(=O)c1sc2nc[nH]c(=O)c2c1C	78.8*	-7.2	-23.1	5.6	107.9	-3.4	73.0*	-15.5
CCOC(=O)c1[nH]c(C)c(C(=O)NCCN2CCOCC2)c1C	74.3*	-6.7	-21.2	4.0	102.2	-7.4	-10.0	-51.6
CC1CCN(CC(O)COc2cccc(F)c2)CC1 (stereo not given)	74.2*	3.4	7.1	-8.7	135.1	9.5	-2.1	-55.2
NC1=CC(=O)c2cccc3cccc1c23	78.0*	85.8*[fluorescence artefact?]	17.3	15.9	58.8	75.9*[fluorescence artefact?]	20.7	-16.8
CC1Cc2ccccc2N1C(=O)c1cnc2n(c1=O)CCS2 (stereo not given)	70.1*	2.7	8.0	9.3	65.5	-1.2	-8.8	-53.0
CC1CCN(CC(O)COc2ccc(F)cc2)CC1 (stereo not given)	74.7*	-1.7	0.5	9.1	141.2	0.0	-8.2	-58.0
NS(=O)(=O)c1cc(C(=O)O)c(O)c2ccccc12	/	/	/	17.3	/	/	/	/
Cc1cccc(N=Nc2c(N)n[nH]c2-c2ccc(Cl)cc2)c1	70.7*	/	-3.4	/	/	/	58.8*	-48.8
CCC(C)Sc1nnc(Cc2cc(=O)[nH]c(=O)[nH]2)n1-c1ccc(F)cc1 (stereo not given)	72.0*	-2.1	15.9	-0.3	115.7	-2.4	-8.4	-49.2
Cc1ccccc1-c1nnc(SCCOc2ccc3c(C)cc(=O)oc3c2)o1	-9.2	/	4.6	/	/	/	/	/
CC1CCN(c2ncnc3nc[nH]c23)CC1	80.7*	3.5	11.9	-10.0	100.7	-1.3	74.0*	-47.4
SMILES	PLK1 inh	ERa SRC1 inh	Plk1 PBD FP	Smad3 FoxH1 inh	ERa coact pot	ERb SRC1 inh	PLK1 inh conf	TR-FRET interf
C[C@H]1CCC/C=C\[C@@H]2C[C@H](OC(=O)CN(C)C)C[C@H]2[C@@H](O)/C=C\C(=O)O1	/	/	/	4.8	/	/	/	/
C[C@H](Br)C(=O)Nc1ccc(C(=O)O)c(O)c1	/	/	/	3.1	/	/	/	/
CCOC(=O)CSc1nc2ccccc2c(=O)[nH]1	72.3*	-8.7	1.6	-0.8	127.3	-9.8	-9.0	-48.8
CN(C)S(=O)(=O)N(CC(=O)Nc1ccc(F)c(F)c1)c1ccccc1	-15.8	46.6	-21.8	7.5	68.8	35.3	/	/
Cc1[nH]n(-c2ccccc2)c(=O)c1C(c1ccc(O)c([N+](=O)[O-])c1)c1c(C)[nH]n(-c2ccccc2)c1=O	-6.3	/	-0.6	/	/	/	/	/
CCCCOC(=O)CCn1c(=S)oc2ccccc21	124.8*	-0.4	13.0	-1.7	108.9	-2.1	-8.3	-52.5
COc1ccccc1N1C(N)=NC(N)=NC1(C)C	79.4*	-4.5	9.7	2.4	101.8	-0.7	3.7	-55.4
O=C(c1ccco1)N1CCN(c2ncccn2)CC1	75.8*	-2.6	-9.2	-5.8	111.6	0.7	-15.2	-49.2
Cc1ccc(C)c([C@@H]2NC(=O)c3ccccc3N2)c1	/	/	/	8.6	/	/	/	/
O=C(NCCCN1CCOCC1)c1cc(-c2ccc3c(c2)OCO3)nc2ccccc12	71.6*	3.1	28.3	1.5	91.1	20.4	-1.3	-50.9
CN(C)c1ccc(C(=C2C=CC(=[N+](C)C)C=C2)c2c(O)c(S(=O)(=O)O)cc3cc(S(=O)(=O)O)ccc23)cc1	/	/	/	33.7	/	/	/	/
CC(Sc1nc2ccccc2s1)C(=O)Nc1nnc(C(C)C)s1 (stereo not given)	-24.0	10.3	14.1	-16.5	88.3	0.1	/	/
Cc1ccc(CSCC(=O)N2CCN(c3ccc(F)cc3)CC2)cc1	108.7*	-18.0	1.6	-8.6	112.6	6.2	-8.0	-56.7
Cc1n[nH]c(=O)nc1Nc1ccc(O)cc1	1.5	-3.4	-7.9	1.5	85.2	16.2	/	/
N#Cc1c(NC(=O)CCC(=O)O)ccc2ccccc12	/	/	/	-9.9	/	/	/	/
Cc1ccc(N(C)C(=O)N2CCN(S(=O)(=O)c3ccc(C)cc3)CC2)cc1	72.4*	-6.5	2.4	5.1	92.1	8.1	3.0	-49.9
COC(=O)CSc1nc2cc(OC)ccc2cc1C#N	87.5*	21.5	-4.9	13.5	128.6	-1.6	-7.7	-52.9
CSCC[C@H](NC(=O)c1nn(C)c(=O)c2ccccc12)c1nc2ccccc2[nH]1	-6.4	6.3	-13.8	-1.8	100.5	-3.1	/	/
CCN(CC)C(=O)CSc1nc2ccccc2c(=O)[nH]1	-6.1	-13.0	-4.3	14.2	112.6	-11.8	/	/
N#Cc1c(NC(=O)CSc2ncnc3sccc23)oc(-c2ccco2)c1-c1ccco1	77.1*	90.4*[fluorescence artefact?]	-4.0	2.0	43.3	73.3*[fluorescence artefact?]	-9.0	-53.2
NC(N)=Nc1ccc(-c2ccc(N=C(N)N)cc2)cc1	/	/	/	5.3	/	/	/	/
CCCC1c2c(ccc3ccccc23)Oc2ccc3ccccc3c21	/	/	/	-1.8	/	/	/	/
